Source: PubChem BioAssay
In the library only some 19% were active in any assay of this set; here they are far more common.
TDP1 cell noCPT: qHTS for Inhibitors of human tyrosyl-DNA phosphodiesterase 1 (TDP1): qHTS in cells in absence of CPT. DT40 Tdp1-/- hTDP1 cells, no CPT, ATP luminescence, 48 h. Potency, µM (top dose mostly 46.2 µM), for the others: at the highest dose activity change, negative = growth inhibition, most hits filed as inhibitors. 420,000 tested, 15% active; further: nearly all actives have a fitted effect of over 55% in size
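Chicken DT40 Tdp1-/- cells stably complemented with human TDP1 were seeded at 400 cells/well with DMSO in place of 20 nM camptothecin. After compound pinning, cells grew at least 48 hr at 37 °C; viability read by CellTiter-Glo luminescence.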
HT1080-NT tox: qHTS for induction of synthetic lethality in tumor cells producing 2HG: qHTS for the HT-1080-NT fibrosarcoma cell line; 360,000 tested, 1.6% active; HT-1080-NT fibrosarcoma viability, CellTiter-Glo ATP luminescence, 48 h; Potency, µM (series often up to 46.1 µM), for inactives: at the top dose activity, negative = less viability, actives largely listed as cytotoxic;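 further: NT is the 2HG producing partner of a matched IDH1 knockdown line; 0% = DMSO-treated cells and -100% = media-only wells without cells; nearly all actives have a fitted effect of over 55% in size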
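Viability by CellTiter-Glo luminescence after 48 h compound exposure at 37C of HT-1080-NT cells (750/well, RPMI, 5% FBS). % activity scaled between DMSO wells and medium-only wells, then curve-fitted and categorized by curve class.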
KB-V1 cytotox: qHTS assay for MDR1-selective chemotherapeutics: Primary screen using the drug-selected MDR subline cells KB-V1; 400,000 tested, 3.4% active; AID 1347076, 2019; KB-V1 MDR cells viability, CellTiter-Glo, 72 h; Potency, µM (titrated, usually from 46.1 µM), most hits filed as cytotoxic; further: nearly all actives have a fitted effect of over 60% in size
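KB-V1, DMEM (no phenol red) + 10% FBS; cpd pin-transferred, titration series; 72 h, 37 degrees C; CellTiter-Glo, luminescence. Data normalized, curve-fit.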
KB-3-1 cytotox: qHTS assay for MDR1-selective chemotherapeutics: Primary screen using the parental adenocarcinoma cell KB-3-1; AID 1347075, 2019; Potency, µM (top dose mostly 46.1 µM), usual class: cytotoxic; KB-3-1 viability, CellTiter-Glo ATP luminescence, 72 h; 400,000 tested, 1.4% active; further: nearly all actives have a fitted effect of over 60% in size
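Cytotoxicity in the drug-sensitive parental line KB-3-1 was scored as loss of CellTiter-Glo luminescence following 72 h incubation with compound. Values come from curve fitting of normalized concentration-response data.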
HT1080 IDH1KD tx: qHTS for induction of synthetic lethality in tumor cells producing 2HG: qHTS for the HT-1080-IDH1KD cell line | HT-1080 IDH1 knockdown viability, ATP luminescence, 48 h | Potency, µM (series often up to 46.1 µM), for inactives: at the top dose activity, negative = toxicity, most hits filed as cytotoxic | 360,000 tested, 2% active | AID 686971, 2013;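 further: 0% = DMSO wells and -100% = cell-free medium wells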
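Cytotoxicity counter-line: IDH1KD HT-1080, 48 h, CellTiter-Glo. Curves classed by r2, magnitude and activity.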
TDP1 cell CPT: qHTS for Inhibitors of human tyrosyl-DNA phosphodiesterase 1 (TDP1): qHTS in cells in presence of CPT; 420,000 tested, 12% active; Potency, µM (series often up to 46.2 µM), inactives show at the top dose activity change, negative = growth inhibition, usual class: inhibitors; AID 686979, 2013; chicken DT40 Tdp1-/-;hTDP1 cells + 20 nM CPT, ATP luminescence, 48 h; further: nearly all actives have a fitted effect of over 55% in size
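Cell growth measured by CellTiter-Glo luminescence after a minimum 48 h, 37 C compound exposure with 20 nM CPT in Tdp1-knockout DT40 cells stably expressing hTDP1, seeded 400/well; qHTS titration format.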
* marks the source's active call; other numbers are inactive results; i = inactive; ? = inconclusive; . = no result given. The call rests on the fitted dose curve; in most records, active means well fitted curve in the direction sought with a large enough effect; inconclusive means small, poorly fitted or top-dose-only effect, or another doubt; inactive means no such curve, though single readings can be large; an effect the other way counts as inactive or inconclusive. Unless noted, on the % scale 0 is the no-effect control and ±100 the full control effect; potency means the concentration at half of the fitted maximal effect.

SMILES | TDP1 cell noCPT | HT1080-NT tox | KB-V1 cytotox | KB-3-1 cytotox | HT1080 IDH1KD tx | TDP1 cell CPT
Cc1cccc(-c2nc3c4ccccc4nc(NCc4ccccc4Cl)n3n2)c1 | -15% | . | . | . | . | 1%
CCc1nnc(SCC(=O)Nc2nc(C)c(C(=O)N(C)C)s2)n1CC | 7% | 1% | i | i | 0% | 6%
O=c1c2ccccc2sc2c(CO)ccc(NCCN3CCCCC3)c12 | 0.92µM* | -28% | 16µM* | ? | ? | 0.41µM*
COCCCNC(=O)CC1C[C@H](C(=O)N(C(C)C)C(C)C)[C@@]2(C)c3[nH]c4ccc(OC)cc4c3CCN2C1=O (stereo partly specified) | ? | 4% | i | i | 8% | -16%
Cc1cccc(-c2nc3nc(C)cc(NC(C)c4ccccc4)n3n2)c1 (stereo unspecified) | . | . | ? | i | . | .
Cc1cccc(NC(=O)C2CCCN(S(=O)(=O)c3ccc4[nH]c(=O)ccc4c3)C2)n1 (stereo unspecified) | -10% | 0% | i | i | -1% | ?
O=C1CSC(=S)N1N=Cc1cccc(OCc2ccccc2)c1 | -2% | -2% | i | i | -1% | -26%
CC(C)c1ccc(NC(=O)CSc2nc(=O)n(Cc3ccccn3)c3c2CCC3)cc1 | 18µM* | . | . | . | . | 23µM*
C/C(=N\OC(=O)C1CC1)C1CC1c1ccc(F)cc1 (stereo unspecified) | -4% | 0% | i | i | -3% | -3%
COc1ccccc1-c1nc(C#N)c(N2CCC(Cc3ccccc3)CC2)o1 | 18µM* | -16% | i | ? | -14% | ?
C[C@H](CO)N1C[C@H](C)[C@@H](CN(C)CC2CCOCC2)Oc2cc(C#Cc3ccccc3F)ccc2S1(=O)=O | 9.2µM* | -19% | ? | i | -20% | 18µM*
CN(c1ccc(C(=O)Nc2cccnc2)cc1)S(=O)(=O)c1ccc(Cl)cc1 | ? | -1% | ? | i | -10% | ?
CCOC(=O)c1ccc(-c2ccc(/C=N/NC(=O)CN(c3ccccc3Cl)S(C)(=O)=O)o2)cc1 | 23µM* | -6% | ? | ? | -13% | ?
CC(Sc1nnc(-c2ccccc2)c(-c2ccccc2)n1)C(=O)NCC1CCCO1 (stereo unspecified) | 23µM* | -15% | i | i | 1% | ?
CN1C(=O)c2ccccc2Sc2ccc(NC(=O)NCc3cccc(Cl)c3)cc21 | 23µM* | . | i | i | . | 23µM*
COC/C=C/C1=CC2=CC(=O)C(C)(OC(=O)c3cnc4ccccc4n3)C(=O)C2=CN1c1ccccc1 (stereo unspecified) | 16µM* | -1% | i | i | 2% | ?
O=C(Nc1ccccc1)N(CCCN1CCOCC1)Cc1ccccc1F | -12% | 6% | i | i | 4% | -6%
CCc1ccc(S(=O)(=O)/N=C2/C=C(Sc3ncn[nH]3)C(=O)c3ccccc32)cc1 | 0.73µM* | 5.8µM* | i | i | 5.2µM* | 0.65µM*
COc1ccc2[nH]c(=O)c(C(c3nnnn3C3CCCC3)N(C)C3CCCCC3)cc2c1 (stereo unspecified) | ? | -1% | 5.2µM* | i | -1% | ?
COc1cc(OC)c(NC(=O)C(c2ccccc2)N2Cc3ccccc3C2=O)cc1Cl (stereo unspecified) | -23% | . | . | . | . | ?
CCOC(=O)c1c(C)[nH]c2cc(Br)c(O)cc12 | -9% | -13% | i | i | -6% | ?
CCOC(=O)[C@]12CCC=C1N(Cc1ccc(Cl)cc1Cl)C(=O)[C@H](CC(=O)NCc1ccc(OC)c(OC)c1)C2 | ? | ? | 5.2µM* | 7.3µM* | -29% | 16µM*
COCCC(=O)N1CCC(Oc2ccc(C(=O)NCCC3=CCCCC3)cc2)CC1 | ? | -8% | ? | i | -2% | 16µM*
COc1ccc(CCNC(=O)CS(=O)(=O)c2cn(CC(=O)N3CCCC3)c3ccccc23)cc1OC | -3% | 1% | i | i | 22% | 0%
CCc1ccc(NC(=O)CSc2nc3n[nH]c(C)c3c(=N)n2-c2cccc(OC)c2)cc1 | 26µM* | ? | ? | i | 11µM* | 18µM*
SMILES | TDP1 cell noCPT | HT1080-NT tox | KB-V1 cytotox | KB-3-1 cytotox | HT1080 IDH1KD tx | TDP1 cell CPT
Cc1cc(C(=O)NCCN2CCN(c3cccc(Cl)c3)CC2)n(-c2ccccc2)n1 | 4.1µM* | 8.2µM* | i | 15µM* | 16µM* | 5.8µM*
Cc1ccc(CNC(=O)CN(C)S(=O)(=O)c2ccc3c(c2)c(=O)n(C)c(=O)n3C)cc1 | -6% | . | i | i | . | -8%
COc1ccc(N(CC(=O)NCCOc2ccccc2)S(=O)(=O)c2ccc(C)cc2)cc1 | 21µM* | -4% | ? | i | -3% | ?
CCCCN1C(=O)C(CC(=O)NC(c2ccccc2)c2ccccc2)CC(C(=O)N2CCCCCC2)=C1C (stereo unspecified) | ? | -1% | ? | i | 19% | ?
CCN(CC)c1ccc(/C=C/C2=C3C=CC=CC3NC=C2)cc1 (stereo unspecified) | 14µM* | . | i | ? | . | ?
Cc1cnc2c(C)cccc2c1C | 0.22µM* | . | i | i | . | -129%
CCN(C(=O)c1cc2cc3ccc(OC)cc3nc2o1)c1cccc(C)c1 | 16µM* | . | ? | ? | . | 23µM*
Cc1ccc(S(=O)(=O)c2nc(-c3cccs3)oc2SCc2ccc(F)cc2)cc1 | 10µM* | . | i | i | . | 16µM*
COc1ccc(NC(=O)Nc2c(O)ccc3ccccc23)cc1 | ? | 0% | i | i | -11% | ?
Cc1ccc(Cl)cc1NC(=O)CCS(=O)(=O)c1cccc2nonc12 | ? | 2% | i | i | -12% | 15µM*
Cc1ccc(-c2nc3ncccn3c2N)cc1 | -26% | 19% | ? | i | 18% | ?
